# Data reported in article PMC11006913.
# Substitutions are numbered along the chain they refer to.
# Columns and labels:
# Experiment in all cases: PBM; 200 nM protein, PBS
# Conditions in all cases: dsDNA, one strand shown
# SIX6 [1] = target: T1, SIX6 (Homo sapiens, UniProt O95475 114-200, L167I)
# T1 sequence: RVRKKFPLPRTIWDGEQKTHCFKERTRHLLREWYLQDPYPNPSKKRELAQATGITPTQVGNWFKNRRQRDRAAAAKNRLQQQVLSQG
# SIX6 [2] = target: T2, SIX6 (Homo sapiens, UniProt O95475 114-200, L143V)
# T2 sequence: T1 sequence with L30V, I54L
# SIX6 [3] = target: T3, SIX6 (Homo sapiens, UniProt O95475 114-200, H141N)
# T3 sequence: T1 sequence with H28N, I54L
# SIX6 [4] = target: T4, SIX6 (Homo sapiens, UniProt O95475 114-200, T165P)
# T4 sequence: T1 sequence with T52P, I54L
# SIX6 [5] = target: T5, SIX6 (Homo sapiens, UniProt O95475 114-200, L167M)
# T5 sequence: T1 sequence with I54M
# SIX6 [6] = target: T6, SIX6 (Homo sapiens, UniProt O95475 114-200, L143M)
# T6 sequence: T1 sequence with L30M, I54L
# SIX6 [7] = target: T7, SIX6 (Homo sapiens, UniProt O95475 114-200, L143I)
# T7 sequence: T1 sequence with L30I, I54L
# SIX6 [8] = target: T8, SIX6 (Homo sapiens, UniProt O95475 114-200, T165G)
# T8 sequence: T1 sequence with T52G, I54L
# SIX6 [9] = target: T9, SIX6 (Homo sapiens, UniProt O95475 114-200, T139Q)
# T9 sequence: T1 sequence with T26Q, I54L
# SIX6 [10] = target: T10, SIX6 (Homo sapiens, UniProt O95475 114-200, T165A)
# T10 sequence: T1 sequence with T52A, I54L
# SIX6 [11] = target: T11, SIX6 (Homo sapiens, UniProt O95475 114-200, L167V)
# T11 sequence: T1 sequence with I54V
# SIX6 [12] = target: T12, SIX6 (Homo sapiens, UniProt O95475 114-200)
# T12 sequence: T1 sequence with I54L
# SIX6 [13] = target: T13, SIX6 (Homo sapiens, UniProt O95475 114-200, T165I)
# T13 sequence: T1 sequence with T52I, I54L
Sequence,binding signal (SIX6 [1]),binding signal (SIX6 [2]),binding signal (SIX6 [3]),binding signal (SIX6 [4]),binding signal (SIX6 [5]),binding signal (SIX6 [6]),binding signal (SIX6 [7]),binding signal (SIX6 [8]),binding signal (SIX6 [9]),binding signal (SIX6 [10]),binding signal (SIX6 [11]),binding signal (SIX6 [12]),binding signal (SIX6 [13])
GTATATCA,"11.2 upbm affinity estimate (log intensity, higher = more binding, comparable within an allelic series)","10.5 upbm affinity estimate (log intensity, higher = more binding, comparable within an allelic series)","11.3 upbm affinity estimate (log intensity, higher = more binding, comparable within an allelic series)","9.99 upbm affinity estimate (log intensity, higher = more binding, comparable within an allelic series)","10.9 upbm affinity estimate (log intensity, higher = more binding, comparable within an allelic series)","11.1 upbm affinity estimate (log intensity, higher = more binding, comparable within an allelic series)","10.5 upbm affinity estimate (log intensity, higher = more binding, comparable within an allelic series)","11.2 upbm affinity estimate (log intensity, higher = more binding, comparable within an allelic series)","11.2 upbm affinity estimate (log intensity, higher = more binding, comparable within an allelic series)","11.2 upbm affinity estimate (log intensity, higher = more binding, comparable within an allelic series)","11 upbm affinity estimate (log intensity, higher = more binding, comparable within an allelic series)","11.1 upbm affinity estimate (log intensity, higher = more binding, comparable within an allelic series)","11.2 upbm affinity estimate (log intensity, higher = more binding, comparable within an allelic series)"
CTATATCA,"11.2 upbm affinity estimate (log intensity, higher = more binding, comparable within an allelic series)","10.4 upbm affinity estimate (log intensity, higher = more binding, comparable within an allelic series)","11.2 upbm affinity estimate (log intensity, higher = more binding, comparable within an allelic series)","9.95 upbm affinity estimate (log intensity, higher = more binding, comparable within an allelic series)","10.7 upbm affinity estimate (log intensity, higher = more binding, comparable within an allelic series)","11 upbm affinity estimate (log intensity, higher = more binding, comparable within an allelic series)","10.4 upbm affinity estimate (log intensity, higher = more binding, comparable within an allelic series)","11.1 upbm affinity estimate (log intensity, higher = more binding, comparable within an allelic series)","11.1 upbm affinity estimate (log intensity, higher = more binding, comparable within an allelic series)","11 upbm affinity estimate (log intensity, higher = more binding, comparable within an allelic series)","10.9 upbm affinity estimate (log intensity, higher = more binding, comparable within an allelic series)","10.9 upbm affinity estimate (log intensity, higher = more binding, comparable within an allelic series)","11.1 upbm affinity estimate (log intensity, higher = more binding, comparable within an allelic series)"
ATGATACA,"11.3 upbm affinity estimate (log intensity, higher = more binding, comparable within an allelic series)","10.5 upbm affinity estimate (log intensity, higher = more binding, comparable within an allelic series)","11.3 upbm affinity estimate (log intensity, higher = more binding, comparable within an allelic series)","9.98 upbm affinity estimate (log intensity, higher = more binding, comparable within an allelic series)","10.8 upbm affinity estimate (log intensity, higher = more binding, comparable within an allelic series)","11.1 upbm affinity estimate (log intensity, higher = more binding, comparable within an allelic series)","10.5 upbm affinity estimate (log intensity, higher = more binding, comparable within an allelic series)","11.3 upbm affinity estimate (log intensity, higher = more binding, comparable within an allelic series)","11.2 upbm affinity estimate (log intensity, higher = more binding, comparable within an allelic series)","11.2 upbm affinity estimate (log intensity, higher = more binding, comparable within an allelic series)","11.1 upbm affinity estimate (log intensity, higher = more binding, comparable within an allelic series)","11.1 upbm affinity estimate (log intensity, higher = more binding, comparable within an allelic series)","11.1 upbm affinity estimate (log intensity, higher = more binding, comparable within an allelic series)"
ATTATACC,"10.8 upbm affinity estimate (log intensity, higher = more binding, comparable within an allelic series)","10.3 upbm affinity estimate (log intensity, higher = more binding, comparable within an allelic series)","10.7 upbm affinity estimate (log intensity, higher = more binding, comparable within an allelic series)","10.1 upbm affinity estimate (log intensity, higher = more binding, comparable within an allelic series)","10.5 upbm affinity estimate (log intensity, higher = more binding, comparable within an allelic series)","10.8 upbm affinity estimate (log intensity, higher = more binding, comparable within an allelic series)","10.3 upbm affinity estimate (log intensity, higher = more binding, comparable within an allelic series)","10.8 upbm affinity estimate (log intensity, higher = more binding, comparable within an allelic series)","10.8 upbm affinity estimate (log intensity, higher = more binding, comparable within an allelic series)","10.7 upbm affinity estimate (log intensity, higher = more binding, comparable within an allelic series)","10.5 upbm affinity estimate (log intensity, higher = more binding, comparable within an allelic series)","10.7 upbm affinity estimate (log intensity, higher = more binding, comparable within an allelic series)","10.6 upbm affinity estimate (log intensity, higher = more binding, comparable within an allelic series)"
AAGTGCGC,"8.9 upbm affinity estimate (log intensity, higher = more binding, comparable within an allelic series)","9.07 upbm affinity estimate (log intensity, higher = more binding, comparable within an allelic series)","8.88 upbm affinity estimate (log intensity, higher = more binding, comparable within an allelic series)","9.2 upbm affinity estimate (log intensity, higher = more binding, comparable within an allelic series)","9.05 upbm affinity estimate (log intensity, higher = more binding, comparable within an allelic series)","9.11 upbm affinity estimate (log intensity, higher = more binding, comparable within an allelic series)","9.08 upbm affinity estimate (log intensity, higher = more binding, comparable within an allelic series)","9 upbm affinity estimate (log intensity, higher = more binding, comparable within an allelic series)","9.05 upbm affinity estimate (log intensity, higher = more binding, comparable within an allelic series)","8.96 upbm affinity estimate (log intensity, higher = more binding, comparable within an allelic series)","8.99 upbm affinity estimate (log intensity, higher = more binding, comparable within an allelic series)","9.04 upbm affinity estimate (log intensity, higher = more binding, comparable within an allelic series)","9.04 upbm affinity estimate (log intensity, higher = more binding, comparable within an allelic series)"
CAGGTATC,"10.9 upbm affinity estimate (log intensity, higher = more binding, comparable within an allelic series)","10.2 upbm affinity estimate (log intensity, higher = more binding, comparable within an allelic series)","10.9 upbm affinity estimate (log intensity, higher = more binding, comparable within an allelic series)","9.6 upbm affinity estimate (log intensity, higher = more binding, comparable within an allelic series)","10.5 upbm affinity estimate (log intensity, higher = more binding, comparable within an allelic series)","10.7 upbm affinity estimate (log intensity, higher = more binding, comparable within an allelic series)","10.2 upbm affinity estimate (log intensity, higher = more binding, comparable within an allelic series)","11.1 upbm affinity estimate (log intensity, higher = more binding, comparable within an allelic series)","11.1 upbm affinity estimate (log intensity, higher = more binding, comparable within an allelic series)","11 upbm affinity estimate (log intensity, higher = more binding, comparable within an allelic series)","10.6 upbm affinity estimate (log intensity, higher = more binding, comparable within an allelic series)","10.9 upbm affinity estimate (log intensity, higher = more binding, comparable within an allelic series)","10.7 upbm affinity estimate (log intensity, higher = more binding, comparable within an allelic series)"
